Measured values published in paper PMC4081100, “A DNA-binding-site landscape and regulatory network analysis for NAC transcription factors in Arabidopsis thaliana”.

Columns and labels:
Test in all cases: universal protein binding microarray (PBM); transcription factors of Arabidopsis thaliana; high values mean tight binding
GST-ANAC092(1-176) = target: T1, GST-ANAC092(1-176) (Arabidopsis thaliana, UniProt Q9FKA0 1-176); conditions: protein: recombinant; tags: GST; chain copies: 2; dsDNA, one strand shown
T1 sequence: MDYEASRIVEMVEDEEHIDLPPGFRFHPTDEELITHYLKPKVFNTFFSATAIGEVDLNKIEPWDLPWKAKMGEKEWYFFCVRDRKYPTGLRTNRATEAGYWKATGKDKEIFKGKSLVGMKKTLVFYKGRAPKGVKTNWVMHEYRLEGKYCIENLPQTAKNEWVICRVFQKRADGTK
In short: (§1)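 GST-tagged proteins (NAC-domain, full-length or DNA-binding-domain) were induced in cells, with zinc acetate supplied for zinc-finger proteins, then purified on glutathione–Sepharose 4B. Each was tested in duplicate at 200 to 500 nM final on custom all-10-mer Agilent 4 × 180K arrays rendered double-stranded by primer extension. The binding value is the normalised enrichment score (E-score) across gapped and ungapped 8-mers.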

GST-ANAC019 NAC domain = target: T2, GST-ANAC019 NAC domain (Arabidopsis thaliana, UniProt Q9C932 14-162); conditions: protein: recombinant; tags: GST; chain copies: 2; dsDNA, one strand shown
T2 sequence: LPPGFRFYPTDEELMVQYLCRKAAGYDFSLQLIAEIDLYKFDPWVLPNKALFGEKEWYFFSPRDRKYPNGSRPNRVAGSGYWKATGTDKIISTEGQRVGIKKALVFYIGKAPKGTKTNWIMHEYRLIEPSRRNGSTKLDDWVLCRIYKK
In short: as §1

GST-ANAC055(1-171) = target: T3, GST-ANAC055(1-171) (Arabidopsis thaliana, UniProt Q9LDY8 1-171); conditions: protein: recombinant; tags: GST; chain copies: 2; dsDNA, one strand shown
T3 sequence: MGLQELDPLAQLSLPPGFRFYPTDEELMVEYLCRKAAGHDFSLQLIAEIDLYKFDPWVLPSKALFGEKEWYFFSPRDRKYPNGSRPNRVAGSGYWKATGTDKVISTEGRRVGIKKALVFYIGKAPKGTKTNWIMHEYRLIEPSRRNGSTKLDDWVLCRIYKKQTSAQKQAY
In short: as §1

GST-ATAF1 NAC domain = target: T4, GST-ATAF1 NAC domain (Arabidopsis thaliana, UniProt Q39013 7-158); conditions: protein: recombinant; tags: GST; chain copies: 2; dsDNA, one strand shown
T4 sequence: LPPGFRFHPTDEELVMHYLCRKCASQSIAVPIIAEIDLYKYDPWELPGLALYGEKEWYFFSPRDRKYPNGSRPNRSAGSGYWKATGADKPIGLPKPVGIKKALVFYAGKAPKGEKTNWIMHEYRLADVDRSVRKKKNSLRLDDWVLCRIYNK
In short: as §1

[1] = target: T5, GST-ANAC092(1-285) full length (Arabidopsis thaliana, UniProt Q9FKA0 1-285); conditions: protein: recombinant; tags: GST; chain copies: 2; dsDNA, one strand shown
T5 sequence: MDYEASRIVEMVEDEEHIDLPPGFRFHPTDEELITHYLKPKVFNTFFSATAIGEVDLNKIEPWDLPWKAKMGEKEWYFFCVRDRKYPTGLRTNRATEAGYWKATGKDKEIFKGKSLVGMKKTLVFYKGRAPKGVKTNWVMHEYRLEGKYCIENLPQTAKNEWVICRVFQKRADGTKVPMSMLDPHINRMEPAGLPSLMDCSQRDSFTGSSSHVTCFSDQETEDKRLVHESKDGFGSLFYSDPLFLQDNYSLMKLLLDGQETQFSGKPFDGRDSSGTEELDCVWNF
In short: as §1

GST-NAP(1-166) = target: T6, GST-NAP(1-166) (Arabidopsis thaliana, UniProt O49255 1-166); conditions: protein: recombinant; tags: GST; chain copies: 2; dsDNA, one strand shown
T6 sequence: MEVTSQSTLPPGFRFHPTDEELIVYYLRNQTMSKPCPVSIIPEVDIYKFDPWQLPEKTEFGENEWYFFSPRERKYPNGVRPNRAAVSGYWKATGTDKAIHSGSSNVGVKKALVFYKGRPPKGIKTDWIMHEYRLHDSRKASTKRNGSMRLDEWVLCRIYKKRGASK
In short: as §1

GST-NST2(1-184) = target: T7, GST-NST2(1-184) (Arabidopsis thaliana, UniProt Q9M274 1-184); conditions: protein: recombinant; tags: GST; chain copies: 2; dsDNA, one strand shown
T7 sequence: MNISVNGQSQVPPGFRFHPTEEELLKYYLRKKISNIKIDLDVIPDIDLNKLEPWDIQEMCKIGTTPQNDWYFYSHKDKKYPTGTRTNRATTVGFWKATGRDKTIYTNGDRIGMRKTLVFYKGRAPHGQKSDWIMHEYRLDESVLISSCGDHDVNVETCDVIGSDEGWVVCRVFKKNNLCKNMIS
In short: as §1

GST-SND1(1-203) = target: T8, GST-SND1(1-203) (Arabidopsis thaliana, UniProt Q9LPI7 1-203); conditions: protein: recombinant; tags: GST; chain copies: 2; dsDNA, one strand shown
T8 sequence: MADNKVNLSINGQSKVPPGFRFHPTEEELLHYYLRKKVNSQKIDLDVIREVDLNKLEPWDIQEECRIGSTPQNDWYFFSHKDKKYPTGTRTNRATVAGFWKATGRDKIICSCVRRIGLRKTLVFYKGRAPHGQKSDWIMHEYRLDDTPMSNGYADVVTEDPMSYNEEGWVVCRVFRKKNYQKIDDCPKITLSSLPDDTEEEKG
In short: as §1

GST-VND3 NAC domain = target: T9, GST-VND3 NAC domain (Arabidopsis thaliana, UniProt Q9FH59 12-162); conditions: protein: recombinant; tags: GST; chain copies: 2; dsDNA, one strand shown
T9 sequence: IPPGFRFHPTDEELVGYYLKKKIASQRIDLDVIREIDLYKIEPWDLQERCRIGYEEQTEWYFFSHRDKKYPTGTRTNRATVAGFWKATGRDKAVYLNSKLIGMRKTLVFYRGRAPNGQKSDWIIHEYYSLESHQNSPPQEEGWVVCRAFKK
In short: as §1

GST-VND7 NAC domain = target: T10, GST-VND7 NAC domain (Arabidopsis thaliana, UniProt Q9C8W9 9-158); conditions: protein: recombinant; tags: GST; chain copies: 2; dsDNA, one strand shown
T10 sequence: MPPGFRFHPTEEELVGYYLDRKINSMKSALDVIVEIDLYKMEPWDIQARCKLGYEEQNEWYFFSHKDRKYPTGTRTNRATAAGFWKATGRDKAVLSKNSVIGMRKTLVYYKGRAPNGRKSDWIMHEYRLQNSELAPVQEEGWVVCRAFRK
In short: as §1

GST-WRKY1(266-371) = GST-WRKY1(266-371) (Arabidopsis thaliana, UniProt Q9SI37 266-371); conditions: protein: recombinant; tags: GST; dsDNA, one strand shown
In short: as §1

GST-NTL6(1-168) = GST-NTL6(1-168) (Arabidopsis thaliana, UniProt Q9SCK6 1-168); conditions: protein: recombinant; tags: GST; chain copies: 2; dsDNA, one strand shown
In short: as §1

GST-NTL8 NAC domain = target: T11, GST-NTL8 NAC domain (Arabidopsis thaliana, UniProt Q9XIN7 14-156); conditions: protein: recombinant; tags: GST; chain copies: 2; dsDNA, one strand shown
T11 sequence: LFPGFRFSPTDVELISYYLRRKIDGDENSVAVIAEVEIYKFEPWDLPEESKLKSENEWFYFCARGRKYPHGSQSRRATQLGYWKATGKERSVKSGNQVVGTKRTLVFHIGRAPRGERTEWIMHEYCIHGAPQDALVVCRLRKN
In short: as §1

Chain of GST-WRKY1(266-371) (Q9SI37 266-371): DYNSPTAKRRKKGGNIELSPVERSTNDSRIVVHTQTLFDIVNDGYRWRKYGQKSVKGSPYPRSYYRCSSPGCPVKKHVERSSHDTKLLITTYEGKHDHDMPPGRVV
Chain of GST-NTL6(1-168) (Q9SCK6 1-168): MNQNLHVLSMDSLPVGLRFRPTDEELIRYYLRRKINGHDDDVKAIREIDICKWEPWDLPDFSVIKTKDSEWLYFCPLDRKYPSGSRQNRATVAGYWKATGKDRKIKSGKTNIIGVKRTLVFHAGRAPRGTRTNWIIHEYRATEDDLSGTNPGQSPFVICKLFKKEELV

Question: How did the binding signal (GST-ANAC092(1-176)) turn out when ATGACGTG was run?
Answer: 0.458 E-score

Question: And the binding signal (GST-ANAC019 NAC domain)?
Answer: 0.311 E-score

Question: And the binding signal (GST-ANAC055(1-171))?
Answer: 0.366 E-score

Question: And the binding signal (GST-ATAF1 NAC domain)?
Answer: 0.317 E-score

Question: What about the binding signal [1] of the same sequence?
Answer: 0.463 E-score

Question: And the binding signal (GST-NAP(1-166))?
Answer: 0.36 E-score

Question: And the binding signal (GST-NST2(1-184))?
Answer: 0.258 E-score

Question: And the binding signal (GST-SND1(1-203))?
Answer: 0.326 E-score

Question: What about the binding signal (GST-VND3 NAC domain) of the same sequence?
Answer: 0.366 E-score

Question: What about the binding signal (GST-VND7 NAC domain) of the same sequence?
Answer: 0.322 E-score

Question: What about the binding signal (GST-WRKY1(266-371)) of the same sequence?
Answer: 0.0849 E-score

Question: With ATAAGTAA as the sequence, how does the binding signal (GST-ANAC092(1-176)) read?
Answer: 0.318 E-score

Question: And the binding signal (GST-NTL6(1-168))?
Answer: 0.434 E-score

Question: And the binding signal (GST-ANAC055(1-171))?
Answer: 0.181 E-score

Question: What about the binding signal (GST-ATAF1 NAC domain) of the same sequence?
Answer: 0.246 E-score

Question: And the binding signal [1]?
Answer: 0.363 E-score

Question: And the binding signal (GST-NST2(1-184))?
Answer: 0.29 E-score

Question: And the binding signal (GST-NTL8 NAC domain)?
Answer: 0.167 E-score

Question: What about the binding signal (GST-SND1(1-203)) of the same sequence?
Answer: 0.311 E-score

Question: And the binding signal (GST-VND3 NAC domain)?
Answer: 0.264 E-score

Question: And the binding signal (GST-VND7 NAC domain)?
Answer: 0.18 E-score

Question: What about the binding signal (GST-WRKY1(266-371)) of the same sequence?
Answer: 0.142 E-score

Question: Which results are given for AAGTAATA?
Answer: binding signal (GST-ANAC092(1-176)): 0.31 E-score; binding signal (GST-NTL6(1-168)): 0.428 E-score; binding signal (GST-ANAC055(1-171)): 0.215 E-score; binding signal (GST-ATAF1 NAC domain): 0.207 E-score; binding signal [1]: 0.327 E-score; binding signal (GST-NAP(1-166)): 0.14 E-score; binding signal (GST-NST2(1-184)): 0.274 E-score; binding signal (GST-NTL8 NAC domain): 0.211 E-score; binding signal (GST-SND1(1-203)): 0.294 E-score; binding signal (GST-VND3 NAC domain): 0.216 E-score; binding signal (GST-VND7 NAC domain): 0.136 E-score; binding signal (GST-WRKY1(266-371)): 0.074 E-score

Question: Which results are given for GCAAGTCA?
Answer: binding signal (GST-ANAC092(1-176)): 0.187 E-score; binding signal (GST-NTL6(1-168)): 0.0738 E-score; binding signal (GST-ATAF1 NAC domain): 0.0771 E-score; binding signal [1]: 0.301 E-score; binding signal (GST-NST2(1-184)): 0.0804 E-score; binding signal (GST-SND1(1-203)): 0.175 E-score; binding signal (GST-VND3 NAC domain): 0.115 E-score; binding signal (GST-VND7 NAC domain): 0.12 E-score; binding signal (GST-WRKY1(266-371)): 0.423 E-score

Question: For GCACGTCA, which binding signal (GST-ANAC092(1-176)) is on record?
Answer: 0.449 E-score

Question: What about the binding signal (GST-ANAC019 NAC domain) of the same sequence?
Answer: 0.421 E-score

Question: What about the binding signal (GST-ANAC055(1-171)) of the same sequence?
Answer: 0.341 E-score

Question: What about the binding signal (GST-ATAF1 NAC domain) of the same sequence?
Answer: 0.317 E-score

Question: What about the binding signal [1] of the same sequence?
Answer: 0.465 E-score

Question: And the binding signal (GST-NAP(1-166))?
Answer: 0.341 E-score

Question: What about the binding signal (GST-NST2(1-184)) of the same sequence?
Answer: 0.229 E-score

Question: And the binding signal (GST-SND1(1-203))?
Answer: 0.29 E-score

Question: And the binding signal (GST-VND3 NAC domain)?
Answer: 0.368 E-score

Question: What about the binding signal (GST-VND7 NAC domain) of the same sequence?
Answer: 0.38 E-score

Question: What about the binding signal (GST-WRKY1(266-371)) of the same sequence?
Answer: 0.195 E-score

Question: What does the source list for CTTGCGTC?
Answer: binding signal (GST-ANAC092(1-176)): 0.337 E-score; binding signal (GST-ANAC019 NAC domain): 0.0715 E-score; binding signal (GST-ANAC055(1-171)): 0.0764 E-score; binding signal (GST-ATAF1 NAC domain): 0.0507 E-score; binding signal [1]: 0.402 E-score; binding signal (GST-NAP(1-166)): 0.21 E-score; binding signal (GST-NST2(1-184)): 0.106 E-score; binding signal (GST-SND1(1-203)): 0.162 E-score; binding signal (GST-VND3 NAC domain): 0.0748 E-score; binding signal (GST-VND7 NAC domain): 0.058 E-score; binding signal (GST-WRKY1(266-371)): 0.0999 E-score

Question: With AACACGTC as the sequence, how does the binding signal (GST-ANAC092(1-176)) read?
Answer: 0.397 E-score

Question: What about the binding signal (GST-ANAC019 NAC domain) of the same sequence?
Answer: 0.33 E-score

Question: What about the binding signal (GST-ANAC055(1-171)) of the same sequence?
Answer: 0.325 E-score

Question: And the binding signal (GST-ATAF1 NAC domain)?
Answer: 0.316 E-score

Question: What about the binding signal [1] of the same sequence?
Answer: 0.428 E-score

Question: And the binding signal (GST-NAP(1-166))?
Answer: 0.262 E-score

Question: And the binding signal (GST-NST2(1-184))?
Answer: 0.0538 E-score

Question: And the binding signal (GST-SND1(1-203))?
Answer: 0.12 E-score

Question: What about the binding signal (GST-VND3 NAC domain) of the same sequence?
Answer: 0.343 E-score

Question: What about the binding signal (GST-VND7 NAC domain) of the same sequence?
Answer: 0.312 E-score

Question: What about the binding signal (GST-WRKY1(266-371)) of the same sequence?
Answer: 0.131 E-score
